For nine compounds, z-score and composite z-score results are on record in PubChem BioAssay.

SMILES strings stand for the structures. Calls of active or inactive are those of the source. Unless noted, no rule for the calls is given here.

A short description of assay [1]: HepG2 liver cancer cell viability effects, profiling panel, resazurin fluorescence, 24 h, PK04 Diversity Set (AID 1172). Particulars: higher = more signal.
A short description of assay [2]: basal S. cerevisiae growth modulation, no modifier, primary screen, OD600, strain BY4716, 24 h, basal condition (AID 1173). Particulars: OD600, 24 h, higher = more signal, called active from +8 up or from −8 down.
Assay [3] in a line: MM1S myeloma cell viability, profiling panel, resazurin fluorescence, basal, 24 h, PK04 Diversity Set (AID 1174). Particulars: higher = more signal, called active from +8 up or from −8 down.
Assay [4] addresses Dihydroorotate dehydrogenase (quinone), mitochondrial (Plasmodium falciparum (isolate 3D7)) (UniProt Q08210). In words: PfDHODH enzyme inhibitors, primary screen, biochemical, C-terminal His tag, absorbance 600 nm (AID 1175).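 Also: recombinant parasite enzyme with a five histidine tag at its C terminus.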 Particulars: DCIP absorbance 600 nm, higher = more signal, called active from +8 up or from −8 down.
Assay [5] in a line: S. cerevisiae RM11-1a growth modifiers, primary screen, strain RM11-1a, OD600, basal, 24 h (AID 1177).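 Also: cultures grown under basal conditions with no added stressor.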 Particulars: OD600, 24 h, higher = more signal, called active from +8 up or from −8 down.
Assay [6] is described as follows: E. coli acrAB mutant growth effects, primary screen, E. coli filamentation inducers, strain DRC39, OD650, 24 h (AID 1178).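 Also: growth measured as culture turbidity by optical density at 650 nm.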 Particulars: higher = more signal, called active from +8 up or from −8 down.
Assay [7] can be described thus: E. coli acrAB mutant growth effects, primary screen, E. coli filamentation inducers, strain DRC39, OD650, 48 h (AID 1179).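 Also: screen aims at cell division blockers that make cells filament.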 Particulars: E. coli DRC39 delta-acrAB growth, higher = more signal, called active from +8 up or from −8 down.
Assay [8] is described as follows: RPMI8226 myeloma cell viability, profiling panel, resazurin fluorescence, basal, 24 h, PK04 Diversity Set (AID 1180).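 Also: RPMI8826 multiple myeloma cell line at 5000 cells per well.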 Particulars: higher = more signal. Background: Resazurin is reduced to fluorescent resorufin, in cell work by metabolically active cells.
Assay [9] has as its target E3 ubiquitin-protein ligase XIAP (Homo sapiens) (UniProt P98170). In words: XIAP binders, primary screen, biophysical, small-molecule microarray, fluorescence 635 nm (AID 1181).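 Also: score merges 667 nm emission and signal to noise over triplicate slides.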 Particulars: small-molecule microarray binding, higher = more signal.
Assay [10] deals with XIP peptide (Xip251-270) binding. In words: small-molecule binders of XIP peptide, primary screen, biochemical, small-molecule microarray, fluorescence 635/667 nm, 0.1 µg/mL protein (AID 1182). Particulars: fluorescent protein binding, 635 nm, higher = more signal, called active from +8 up or from −8 down.
Assay [11] concerns XIP peptide (Xip251-270). In words: small-molecule binders of XIP peptide, primary screen, biochemical, small-molecule microarray, fluorescence 635/667 nm, 0.5 µg/mL protein (AID 1183). Particulars: small-molecule microarray binding, fluorescence 635 nm; higher = more signal.
A short description of assay [12]: Plasmodium falciparum growth inhibition, primary screen, strain 3D7, DAPI fluorescence, 100 nL (AID 1184).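 Also: parasites grown inside human red blood cells in medium with human serum.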 Particulars: P. falciparum 3D7 growth, 3 d, higher = more signal.
Assay [13] deals with Homeobox protein Hox-A13 (Mus musculus) (UniProt Q62424). In words: inhibitors of HoxA13-DNA binding, primary screen, biochemical, fluorescence polarization, labeled oligonucleotide (AID 1185). Particulars: 15 min, higher = more signal, called active from +8 up or from −8 down. Background: Fluorescence polarisation rises when a labelled molecule tumbles more slowly, as on binding a larger partner.

A short description of assay [14]: inhibitors of hydroxyurea-induced Chk1 phosphorylation, primary screen, imaging, HeLa, phospho-Chk1 antibody, percent positive cells (AID 1186). Particulars: hydroxyurea-induced phospho-Chk1 immunofluorescence imaging, higher = more signal.
Assay [15] is described as follows: inhibitors of hydroxyurea-induced Chk1 phosphorylation, primary screen, imaging, HeLa, phospho-Chk1 nuclear intensity (AID 1187). Particulars: hydroxyurea-induced phospho-Chk1 immunofluorescence imaging, higher = more signal.

Chain of Dihydroorotate dehydrogenase (quinone), mitochondrial (Plasmodium falciparum (isolate 3D7)) (Q08210 whole entry, looked up): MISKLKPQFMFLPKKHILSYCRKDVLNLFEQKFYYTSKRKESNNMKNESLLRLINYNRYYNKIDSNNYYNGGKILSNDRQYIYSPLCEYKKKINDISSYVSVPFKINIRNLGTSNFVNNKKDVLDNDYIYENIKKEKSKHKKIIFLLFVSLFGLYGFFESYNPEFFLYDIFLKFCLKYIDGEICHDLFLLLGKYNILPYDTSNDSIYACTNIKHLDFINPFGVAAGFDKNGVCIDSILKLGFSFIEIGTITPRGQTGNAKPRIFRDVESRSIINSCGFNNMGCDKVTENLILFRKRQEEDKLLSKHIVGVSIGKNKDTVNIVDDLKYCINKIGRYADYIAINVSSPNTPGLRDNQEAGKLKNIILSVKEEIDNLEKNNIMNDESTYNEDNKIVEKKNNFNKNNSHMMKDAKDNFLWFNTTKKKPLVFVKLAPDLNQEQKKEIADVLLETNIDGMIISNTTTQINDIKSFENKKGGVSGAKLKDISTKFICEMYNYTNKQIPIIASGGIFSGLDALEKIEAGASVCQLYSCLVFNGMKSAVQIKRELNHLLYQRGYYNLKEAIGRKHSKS
Chain of Homeobox protein Hox-A13 (Mus musculus) (Q62424 whole entry, looked up): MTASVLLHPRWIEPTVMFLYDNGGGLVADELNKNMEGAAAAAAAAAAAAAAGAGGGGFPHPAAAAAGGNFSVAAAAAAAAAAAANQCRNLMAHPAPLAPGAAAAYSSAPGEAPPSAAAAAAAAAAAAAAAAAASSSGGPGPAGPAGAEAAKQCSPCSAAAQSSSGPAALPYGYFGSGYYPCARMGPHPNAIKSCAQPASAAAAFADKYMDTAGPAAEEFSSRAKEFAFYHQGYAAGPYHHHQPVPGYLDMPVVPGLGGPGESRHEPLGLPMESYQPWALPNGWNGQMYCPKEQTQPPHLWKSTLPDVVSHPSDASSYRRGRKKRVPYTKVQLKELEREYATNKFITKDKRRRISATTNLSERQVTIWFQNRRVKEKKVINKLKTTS
Chain of E3 ubiquitin-protein ligase XIAP (Homo sapiens) (P98170 whole entry, looked up): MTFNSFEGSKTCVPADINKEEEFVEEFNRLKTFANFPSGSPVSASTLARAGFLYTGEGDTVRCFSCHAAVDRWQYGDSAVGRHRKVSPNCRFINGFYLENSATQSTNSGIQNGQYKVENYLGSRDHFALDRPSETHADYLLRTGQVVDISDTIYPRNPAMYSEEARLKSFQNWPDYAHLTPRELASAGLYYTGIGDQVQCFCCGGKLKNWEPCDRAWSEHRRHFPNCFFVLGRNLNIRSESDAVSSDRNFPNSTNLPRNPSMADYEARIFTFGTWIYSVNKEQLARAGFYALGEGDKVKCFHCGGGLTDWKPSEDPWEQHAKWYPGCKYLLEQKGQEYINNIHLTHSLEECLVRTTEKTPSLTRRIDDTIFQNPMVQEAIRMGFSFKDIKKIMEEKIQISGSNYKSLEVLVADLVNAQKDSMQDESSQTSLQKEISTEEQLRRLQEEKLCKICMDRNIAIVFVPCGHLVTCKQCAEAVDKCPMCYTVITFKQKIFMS

As to `C=CC[C@]1(C(N)=O)N=C(c2ccc(OCCCO)cc2)O[C@H]1c1ccccc1CN=[N+]=[N-]`, the z-score in assay [1] is 0.394; in assay [2], -1.06 (inactive); in [3], 1.06 (inactive); in assay [5], -0.592 (inactive); in assay [6], 2.91 (inactive); in assay [7], 1.21 (inactive). Moreover, the z-score was 1.1 in assay [8]; -2.04 in assay [12]; -2.82 (inactive) in [13]; -0.273 (inactive) in [14]; 0.168 (inactive) in assay [15]. The composite z-score in [4] is 0.199 (inactive); in assay [9], -0.16; in [10], 0.914 (inactive); in [11] it was -0.313.
Turning to `C=C(COC)/C(=C/C[C@H](OC(C)=O)c1ccc(OCCO)cc1)c1cnc2ccccc2c1`, the z-score in assay [1] was 0.807; in [2], -0.229 (inactive); in assay [3] it was 1.03 (inactive); in assay [5], 1.65 (inactive); in assay [6] it was 1.2 (inactive); in assay [7] it was 0.805 (inactive). Further, the z-score in [8] was 1.03; in [12] it was -3.08; in [13], -3.6 (inactive); in assay [14] it was -0.619 (inactive); in assay [15] it was -0.632 (inactive). In addition, the composite z-score in [4] is -2.82 (inactive); in assay [9], -0.102; in assay [10], 0.878 (inactive); in assay [11], 0.0356.
For the compound `CN1C2C=C(c3ccc(CO)cc3)C(C3C(=O)N(C(N)=O)C(=O)C32)C1c1cccs1` (stereo not given), the z-score in assay [1] is 0.935; in assay [2], -1.28 (inactive); in assay [3] it was 1.05 (inactive); in assay [5], 1.19 (inactive); in assay [6] it was 1.09 (inactive); in [7], 0.798 (inactive). The z-score in [8] was 0.898; in assay [12], -1.65; in assay [13], -5.19 (inactive); in [14], -1.21 (inactive); in assay [15], -1.11 (inactive). The composite z-score in assay [4] is 0.683 (inactive); in [9], -0.337; in assay [10], 0.549 (inactive); in assay [11], 0.92.
As for `CC(C)CN1C(=O)[C@@]2(Cc3ccccc31)c1ccccc1C(=O)N(C1CCCCC1)[C@H]2c1ccc(CO)cc1`, the z-score was 0.0515 in assay [1]; -1.91 (inactive) in [2]; 1.05 (inactive) in assay [3]; -1.12 (inactive) in assay [5]; 0.164 (inactive) in assay [6]; 0.464 (inactive) in assay [7]. In addition, the z-score was 1.21 in assay [8]; -1.38 in assay [12]; -0.429 (inactive) in assay [13]; -0.81 (inactive) in [14]; -1.17 (inactive) in assay [15]. Also, the composite z-score is -2.88 (inactive) in assay [4], 0.377 in assay [9], 1.15 (inactive) in assay [10] and -0.906 in assay [11].
Turning to `O=C(NCC(O)CO)[C@]1(Cc2ccccc2)N=C(c2ccc(OCCCO)cc2)O[C@@H]1c1ccccc1` (stereo not given in full), the z-score in [1] was 0.206; in assay [2], -3.32 (inactive); in assay [3], 1.71 (inactive); in assay [5] it was -0.989 (inactive); in assay [6], 2.22 (inactive); in assay [7] it was 0.235 (inactive). The z-score was 0.761 in [8]; -1.62 in assay [12]; -4.2 (inactive) in assay [13]; -0.707 (inactive) in assay [14]; -0.655 (inactive) in assay [15]. Moreover, the composite z-score is 0.287 (inactive) in assay [4], 0.0251 in assay [9], 1.61 (inactive) in [10] and 0.776 in assay [11].
`CN1CCC(CCCO)=CC1C1CC1` (stereo not given): the z-score in [1] was 0.413; in assay [2], -0.821 (inactive); in [3] it was 1.18 (inactive); in assay [5], -1.57 (inactive); in [6], 0.887 (inactive); in assay [7], 0.611 (inactive). For the same compound, the z-score in [8] is 0.63; in assay [12] it was -0.548; in [13], -1.63 (inactive); in assay [14] it was -0.734 (inactive); in [15], -0.684 (inactive). Moreover, the composite z-score in assay [4] is -1.13 (inactive); in assay [9], 0.77; in [10] it was -0.289 (inactive); in assay [11], -0.5.
`O=C(CS)NCCCCCNC(=O)[C@H]1C[C@H]2C(=O)N3CCC[C@H]3C(=O)N2[C@H]1c1ccc(O)cc1`: the z-score in assay [1] is 0.743; in assay [2] it was -1.04 (inactive); in assay [3], 0.613 (inactive); in assay [5], -0.881 (inactive); in assay [6], 1.2 (inactive); in assay [7], 1.34 (inactive). Moreover, the z-score in assay [8] is 1.09; in assay [12], -0.0463; in [13], -3.01 (inactive); in assay [14], 0.23 (inactive); in assay [15] it was 0.426 (inactive). Besides, the composite z-score in assay [4] is -0.581 (inactive); in [9], -0.02; in [10], 0.215 (inactive); in assay [11], -1.02.
For `C=CCOC(=O)[C@@H]1[C@H]2C(=O)O[C@H](c3ccccc3)[C@H](c3ccccc3)N2[C@H](c2ccc(OCCOC(=O)[C@H]3C[C@H]4C(=O)N5CCC[C@H]5C(=O)N4[C@H]3c3ccc(O)cc3)cc2)[C@@]12C(=O)Nc1ccccc12`, the z-score is -0.379 in assay [1]; -0.117 (inactive) in assay [2]; 0.201 (inactive) in assay [3]; 0.256 (inactive) in assay [5]; 0.197 (inactive) in [6]; -0.148 (inactive) in assay [7]. For the same compound, the z-score is 1.03 in [8]; -2.01 in [12]; 1.59 (inactive) in assay [13]; 0.458 (inactive) in assay [14]; 0.895 (inactive) in assay [15]. Also, the composite z-score in assay [4] is 0.0956 (inactive); in assay [9] it was -0.217; in [10], 1.22 (inactive); in assay [11], 0.804.
On to `CO[C@H]1O[C@H](CO)[C@@H](OC(=O)Nc2ccc(Oc3ccccc3)cc2)[C@H](OC(=O)Nc2ccccc2-c2ccccc2)[C@H]1OC(=O)Nc1ccccc1-c1ccccc1`, for which the z-score in assay [1] was -2.96; in assay [2] it was 1.94 (inactive); in assay [3] it was -3.97 (inactive); in [5], 4.09 (inactive); in assay [6] it was 0.275 (inactive); in [7], -0.534 (inactive). In addition, the z-score in assay [8] is -2.5; in [12] it was -2.09; in assay [13] it was 0.193 (inactive); in [14] it was -0.0605 (inactive); in [15], 0.413 (inactive). Besides, the composite z-score was -0.326 (inactive) in [4], 0.344 in assay [9], 1.57 (inactive) in assay [10] and 0.832 in assay [11].
